PubChem BioAssay (NCI)
This is part of a sample that, as a whole, favours compounds with a hit. Of some 79,000 tested, about 15% had one in any assay. Active and inactive are the calls of the source. No stated cut-off is given here; in the data, active means growth inhibition above about 70%; inactive means the rest. Where a SMILES comes first, the peptide text is derived from it. The star is where a group is joined. Boc = CC(C)(C)OC(=O)*

Test: NCI Yeast Anticancer Drug Screen. Data for the bub3 strain (AID 167)
Settings: S. cerevisiae bub3 mutant strain, at 50.0 µM, active compounds read high
Outline: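 Inhibition values come from growth of compound-treated mutant yeast normalised to vehicle-treated controls.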

SMILES	growth inhibition
CC(C)[C@@H]1CC[C@@H](C)C[C@H]1OC(=O)/C=C1\C(C(=O)O[C@@H]2C[C@H](C)CC[C@H]2C(C)C)[C@H]2C=C[C@@H]1O2 (stereo not given in full)	-27.1% (inactive)
COc1cc([N+](=O)[O-])ccc1NC(=O)C(Br)C(Br)c1ccccc1 (stereo not given)	12.5% (inactive)
COc1ccc(C(=O)c2ccc(Cl)cc2)c(O)c1OC	19.4% (inactive)
Cc1cc(=O)[nH]c(NN2C(Cl)C(=O)C2c2cccc(Cl)c2)n1 (stereo not given)	-10.5% (inactive)
COC(=O)CNC(=O)C(CC(C)C)NC(=O)C(CC(C)C)NC(=O)OC(C)(C)C (stereo not drawn) (Boc-Leu-Leu-Gly-OMe; configuration not given here)	-0.6% (inactive)
CCC1(C)OC(C)CC(C)(C)O1 (stereo not given)	-12.6% (inactive)
OCc1ccccc1CO	-3.75% (inactive)
Oc1ccc(Br)cc1C1Nc2ccccc2S1 (stereo not given)	5.15% (inactive)
CN(C(=N)N)c1ccc(C(=O)Oc2ccc([N+](=O)[O-])cc2)cc1	15.1% (inactive)
CC1(C)OC(C(CCl)OS(C)(=O)=O)C(C(CCl)OS(C)(=O)=O)O1 (stereo not given)	-3.5% (inactive)
Nc1cc2c(cc1Br)-c1cc(Cl)c(Cl)cc1C2=O	-2.1% (inactive)
COc1cc(-c2c(C)c(C)nc(OC)c2C#N)cc(OC)c1OC	-15.2% (inactive)
CCCCCN(CCCCC)C(C)=O	-2.15% (inactive)
O=C1C(c2ccccc2Cl)[C@H]2CC=C[C@H]2N1O (stereo not given in full)	-21.6% (inactive)
O=S(=O)(Nc1ncccn1)c1ccc(N=NSC2=NC=NC3=NC=NC32)cc1 (stereo not given)	0.05% (inactive)
O=c1oc2c(CN3CCOCC3)c(O)ccc2c2c1CCCC2	43.6% (inactive)
C/C(=N\NC(=S)Nc1ccc(S(=O)(=O)O)cc1)c1ccccn1	33.2% (inactive)
Cc1ccc(N=Nc2c(N)nc(N)[nH]c2=O)c(C)c1	15.7% (inactive)
CC(=O)N(C(C)=O)C(CS)C(=O)O (stereo not given)	9.05% (inactive)
O=C1NC(=O)C(=C/C=C/C=C\C2C(=O)NC(=O)NC2=O)C(=O)N1	-23.1% (inactive)

SMILES	growth inhibition
Nc1ccc2[nH]c(=S)sc2c1	-0.65% (inactive)
CN(C)c1nc(=Nc2ccc3c(c2)OCO3)ss1	16.9% (inactive)
CC1=CC(C)(C)N=C2SC(=O)c3nc4ccccc4c(=O)n3N12	15.1% (inactive)
CCCCC1(CO)NC(=O)NC1=O (stereo not given)	2.75% (inactive)
CC(O)(CCCCCl)c1nc2ccccc2s1 (stereo not given)	11.9% (inactive)
COC(=O)/C(C)=C/C=C/C(OC)C(OC(N)=O)/C(C)=C/C(C)C(O)C(CC(C)CC1=C(OC)C(=O)C=C(N)C1=O)OC (stereo not given)	2.85% (inactive)
COC(=O)CCC(=O)c1ccc(OC)cc1	10.2% (inactive)
COc1ccc(-c2cc(=O)c3cc(O)ccc3o2)c(OC)c1OC	-6.5% (inactive)
CCC(C)OC(=O)C1C(=O)CC(c2ccccc2)C1c1ccccc1 (stereo not given)	3.4% (inactive)
Cc1cc([N+](=O)[O-])ccc1N=NC(=O)NNc1ccc([N+](=O)[O-])cc1C	4.15% (inactive)
Cc1nc(N)[nH]c(=O)c1CCCN=Cc1ccc([N+](=O)[O-])cc1	31.6% (inactive)
CNS(=O)(=O)c1ccccc1C(=N)c1ccccc1	-45.9% (inactive)
C=C1C(=O)OC2(CCCCC)CCCCC12 (stereo not given)	0.5% (inactive)
COc1ccc(C(=O)C(c2ccccc2)c2ccccc2)cc1	9.25% (inactive)
O=C(O)CCC(=O)c1ccc[nH]1	15.1% (inactive)
Nc1nc(N)c2ncn(-c3ccc(Cl)cc3)c2n1	-0.85% (inactive)
C=C1CC[N+]2(CCCC)CCCC12 (stereo not given)	41.6% (inactive)
Clc1cccc(-c2sc(-c3ccsc3)cc2Cc2ccsc2)c1	-24.1% (inactive)
CCOC(=O)C(=CNC(=S)c1cccnc1)C(=O)OCC	-10% (inactive)
C#C/C=C/CC1OC(C(Br)CC)CC(Br)C2CC1O2 (stereo not given)	32% (inactive)

Test: NCI Yeast Anticancer Drug Screen. Data for the mlh1 rad18 strain (AID 175)
Settings: S. cerevisiae mlh1 rad18 strain growth inhibition; at 50.0 µM; active compounds read high
Outline: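 Genetically defined yeast (DNA repair-deficient) exposed to compounds; growth inhibition determined relative to vehicle.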

SMILES	growth inhibition
CC(C)[C@@H]1CC[C@@H](C)C[C@H]1OC(=O)/C=C1\C(C(=O)O[C@@H]2C[C@H](C)CC[C@H]2C(C)C)[C@H]2C=C[C@@H]1O2 (stereo not given in full)	6.5% (inactive)
COc1cc([N+](=O)[O-])ccc1NC(=O)C(Br)C(Br)c1ccccc1 (stereo not given)	15.6% (inactive)
COc1ccc(C(=O)c2ccc(Cl)cc2)c(O)c1OC	-9.4% (inactive)
Cc1cc(=O)[nH]c(NN2C(Cl)C(=O)C2c2cccc(Cl)c2)n1 (stereo not given)	-33% (inactive)
COC(=O)CNC(=O)C(CC(C)C)NC(=O)C(CC(C)C)NC(=O)OC(C)(C)C (stereo not drawn) (Boc-Leu-Leu-Gly-OMe; configuration not given here)	15.8% (inactive)
CCC1(C)OC(C)CC(C)(C)O1 (stereo not given)	0% (inactive)
OCc1ccccc1CO	3.15% (inactive)
Oc1ccc(Br)cc1C1Nc2ccccc2S1 (stereo not given)	-1.85% (inactive)
CN(C(=N)N)c1ccc(C(=O)Oc2ccc([N+](=O)[O-])cc2)cc1	17.1% (inactive)
CC1(C)OC(C(CCl)OS(C)(=O)=O)C(C(CCl)OS(C)(=O)=O)O1 (stereo not given)	6.95% (inactive)
Nc1cc2c(cc1Br)-c1cc(Cl)c(Cl)cc1C2=O	-11.5% (inactive)
COc1cc(-c2c(C)c(C)nc(OC)c2C#N)cc(OC)c1OC	-17.9% (inactive)
CCCCCN(CCCCC)C(C)=O	7.45% (inactive)
O=C1C(c2ccccc2Cl)[C@H]2CC=C[C@H]2N1O (stereo not given in full)	-5.35% (inactive)
O=S(=O)(Nc1ncccn1)c1ccc(N=NSC2=NC=NC3=NC=NC32)cc1 (stereo not given)	11.8% (inactive)
O=c1oc2c(CN3CCOCC3)c(O)ccc2c2c1CCCC2	31.9% (inactive)
C/C(=N\NC(=S)Nc1ccc(S(=O)(=O)O)cc1)c1ccccn1	50.5% (inactive)
Cc1ccc(N=Nc2c(N)nc(N)[nH]c2=O)c(C)c1	19.8% (inactive)
CC(=O)N(C(C)=O)C(CS)C(=O)O (stereo not given)	2.6% (inactive)
O=C1NC(=O)C(=C/C=C/C=C\C2C(=O)NC(=O)NC2=O)C(=O)N1	-10.6% (inactive)

SMILES	growth inhibition
Nc1ccc2[nH]c(=S)sc2c1	3.35% (inactive)
CN(C)c1nc(=Nc2ccc3c(c2)OCO3)ss1	50.2% (inactive)
CC1=CC(C)(C)N=C2SC(=O)c3nc4ccccc4c(=O)n3N12	16.6% (inactive)
CCCCC1(CO)NC(=O)NC1=O (stereo not given)	-1.4% (inactive)
CC(O)(CCCCCl)c1nc2ccccc2s1 (stereo not given)	17.1% (inactive)
COC(=O)/C(C)=C/C=C/C(OC)C(OC(N)=O)/C(C)=C/C(C)C(O)C(CC(C)CC1=C(OC)C(=O)C=C(N)C1=O)OC (stereo not given)	13.8% (inactive)
COC(=O)CCC(=O)c1ccc(OC)cc1	2.45% (inactive)
COc1ccc(-c2cc(=O)c3cc(O)ccc3o2)c(OC)c1OC	-10.8% (inactive)
CCC(C)OC(=O)C1C(=O)CC(c2ccccc2)C1c1ccccc1 (stereo not given)	-6.35% (inactive)
Cc1cc([N+](=O)[O-])ccc1N=NC(=O)NNc1ccc([N+](=O)[O-])cc1C	23.2% (inactive)
Cc1nc(N)[nH]c(=O)c1CCCN=Cc1ccc([N+](=O)[O-])cc1	29.9% (inactive)
CNS(=O)(=O)c1ccccc1C(=N)c1ccccc1	-31.4% (inactive)
C=C1C(=O)OC2(CCCCC)CCCCC12 (stereo not given)	-10.5% (inactive)
COc1ccc(C(=O)C(c2ccccc2)c2ccccc2)cc1	6% (inactive)
O=C(O)CCC(=O)c1ccc[nH]1	-19.1% (inactive)
Nc1nc(N)c2ncn(-c3ccc(Cl)cc3)c2n1	8.4% (inactive)
C=C1CC[N+]2(CCCC)CCCC12 (stereo not given)	1% (inactive)
Clc1cccc(-c2sc(-c3ccsc3)cc2Cc2ccsc2)c1	2.1% (inactive)
CCOC(=O)C(=CNC(=S)c1cccnc1)C(=O)OCC	-1.5% (inactive)
C#C/C=C/CC1OC(C(Br)CC)CC(Br)C2CC1O2 (stereo not given)	-18.2% (inactive)
